Data: PubChem BioAssay
Activity calls are given as the source filed them.

Key:
[1] = optical density shifts of acrAB sulA E. coli – strain DRC41, OD650, 48 h, E. coli filamentation inducer project, primary screen (AID 1152); conditions: higher = more signal, called active from +8 up or from −8 down;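 also: E. coli MC1000 strain DRC41 lacking acrAB efflux pump and sulA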
[2] = probe aLefty1 binding on compound microarray – biochemical, small-molecule microarray, 635/667 nm fluorescence, primary screen (AID 1153); conditions: higher = more signal;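 also: score merges spot fluorescence with signal-to-noise ratio from the scanned slide images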
[3] = plasmodial surface anion channel blockers, osmotic lysis – cell-based, P. falciparum Indochina, OD700, 1 h, primary screen (AID 1154); conditions: P. falciparum Indochina infected RBC osmotic lysis, higher = more signal, called active from +8 up or from −8 down
[4] = plasmodial surface anion channel blockers, osmotic lysis – cell-based, P. falciparum Indochina, OD700, 2 h, primary screen (AID 1155);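 also: lysis reports solute entry through the parasite surface anion channel PSAC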; conditions: P. falciparum Indochina infected erythrocytes, higher = more signal, called active from +8 up or from −8 down
[5] = changes in parasitized red cell lysis, either direction – P. falciparum Indochina, OD700, 3 h, PSAC antagonist project, primary screen (AID 1156); conditions: P. falciparum-infected erythrocytes, osmotic lysis, higher = more signal, called active from +8 up or from −8 down
[6] = plasmodial surface anion channel blockers, osmotic lysis – cell-based, P. falciparum Indochina, OD700, 18 h, primary screen (AID 1157); conditions: P. falciparum Indochina infected erythrocytes, osmotic lysis OD700, 18 h; higher = more signal, called active from +8 up or from −8 down
[7] = S6 kinase pathway phospho-S6 level changes – cell-based, A549, cytoblot, luminescence, serum-stimulated, primary screen (AID 1158); conditions: 5 h, higher = more signal;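 also: serum-stimulated A549 lung adenocarcinoma cells; signal is phosphorylated S6 detected by cytoblot immunostaining with HRP secondary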
[8] = target: NADPH oxidase 2 (Homo sapiens) (UniProt P04839); test: compounds shifting NOX2 Amplex Red fluorescence – cell-based, HEK293-NOX2, PMA-stimulated, NOX inhibitor project, primary screen (AID 1159); conditions: 45 min, higher = more signal, called active from +8 up or from −8 down; also: test concentration not given here
[9] = target: NADPH oxidase 4 (Homo sapiens) (UniProt Q9NPH5); test: compounds shifting NOX4 Amplex Red fluorescence – cell-based, HEK293-NOX4, tetracycline-induced, NOX inhibitor project, primary screen (AID 1160); conditions: HEK293-NOX4, Amplex Red H2O2 fluorescence, 45 min; higher = more signal, called active from +8 up or from −8 down
[10] = target: NADPH oxidase 5 (Homo sapiens) (UniProt Q96PH1); test: compounds shifting NOX5 Amplex Red fluorescence – cell-based, HEK293-NOX5, NOX inhibitor project, primary screen (AID 1161); conditions: HEK293-NOX5, ionomycin, 45 min, higher = more signal
Chain of NADPH oxidase 5 (Homo sapiens) (Q96PH1 whole entry, looked up): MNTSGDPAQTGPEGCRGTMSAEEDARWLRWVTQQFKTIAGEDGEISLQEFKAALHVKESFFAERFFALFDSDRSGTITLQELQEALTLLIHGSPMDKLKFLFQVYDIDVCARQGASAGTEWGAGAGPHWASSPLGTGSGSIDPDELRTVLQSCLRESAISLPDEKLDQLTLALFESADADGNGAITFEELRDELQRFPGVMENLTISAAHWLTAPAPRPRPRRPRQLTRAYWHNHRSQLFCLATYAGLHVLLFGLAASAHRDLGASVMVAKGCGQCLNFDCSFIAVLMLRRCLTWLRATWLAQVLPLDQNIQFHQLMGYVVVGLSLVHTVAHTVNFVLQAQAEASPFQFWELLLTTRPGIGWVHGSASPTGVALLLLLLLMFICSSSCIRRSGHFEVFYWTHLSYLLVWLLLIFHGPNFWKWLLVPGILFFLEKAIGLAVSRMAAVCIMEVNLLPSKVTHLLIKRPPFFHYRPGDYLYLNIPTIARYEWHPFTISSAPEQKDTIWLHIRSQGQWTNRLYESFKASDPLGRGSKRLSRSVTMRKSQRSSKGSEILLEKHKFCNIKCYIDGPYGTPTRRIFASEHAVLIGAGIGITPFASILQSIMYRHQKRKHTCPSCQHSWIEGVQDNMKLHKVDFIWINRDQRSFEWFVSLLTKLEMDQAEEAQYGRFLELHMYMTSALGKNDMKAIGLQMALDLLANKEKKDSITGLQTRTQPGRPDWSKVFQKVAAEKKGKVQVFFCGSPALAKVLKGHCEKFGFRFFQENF

Chain of NADPH oxidase 2 (Homo sapiens) (P04839 whole entry, looked up): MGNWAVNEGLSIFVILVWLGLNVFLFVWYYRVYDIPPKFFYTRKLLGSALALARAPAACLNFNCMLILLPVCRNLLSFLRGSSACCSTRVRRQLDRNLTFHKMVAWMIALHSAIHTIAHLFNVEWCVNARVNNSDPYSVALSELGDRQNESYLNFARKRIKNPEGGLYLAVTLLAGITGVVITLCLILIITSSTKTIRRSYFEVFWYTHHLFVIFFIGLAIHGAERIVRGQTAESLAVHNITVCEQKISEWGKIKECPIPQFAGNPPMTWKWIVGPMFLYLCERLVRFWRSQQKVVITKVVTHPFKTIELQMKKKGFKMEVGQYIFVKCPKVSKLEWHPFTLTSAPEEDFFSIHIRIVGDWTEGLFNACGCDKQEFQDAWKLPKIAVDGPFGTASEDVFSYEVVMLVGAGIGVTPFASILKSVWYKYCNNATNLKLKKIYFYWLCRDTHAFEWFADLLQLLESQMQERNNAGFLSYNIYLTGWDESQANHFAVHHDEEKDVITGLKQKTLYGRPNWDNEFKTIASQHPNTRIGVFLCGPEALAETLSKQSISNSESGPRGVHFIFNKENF
Chain of NADPH oxidase 4 (Homo sapiens) (Q9NPH5 whole entry, looked up): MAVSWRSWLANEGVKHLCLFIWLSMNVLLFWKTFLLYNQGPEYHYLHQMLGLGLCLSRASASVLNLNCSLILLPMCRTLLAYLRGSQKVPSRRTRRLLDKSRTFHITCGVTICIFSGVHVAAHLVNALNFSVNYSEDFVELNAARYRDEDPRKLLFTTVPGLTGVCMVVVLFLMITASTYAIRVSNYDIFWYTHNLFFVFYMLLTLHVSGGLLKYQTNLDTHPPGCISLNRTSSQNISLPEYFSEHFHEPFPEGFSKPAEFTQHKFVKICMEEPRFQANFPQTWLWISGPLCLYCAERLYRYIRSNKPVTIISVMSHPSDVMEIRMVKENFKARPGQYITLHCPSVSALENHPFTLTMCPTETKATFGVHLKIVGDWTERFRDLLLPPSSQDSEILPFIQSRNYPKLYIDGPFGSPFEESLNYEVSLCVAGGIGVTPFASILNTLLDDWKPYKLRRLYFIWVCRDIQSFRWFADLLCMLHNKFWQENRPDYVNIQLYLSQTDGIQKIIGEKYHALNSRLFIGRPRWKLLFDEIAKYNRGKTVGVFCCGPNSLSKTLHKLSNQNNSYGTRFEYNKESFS

SMILES	z-score [1]	composite z-score [2]	z-score [3]	z-score [4]	z-score [5]	z-score [6]	z-score [7]	z-score [8]	z-score [9]	z-score [10]
COC(=O)C(CC#Cc1ccc2c(c1)[C@]1(C(=O)N2)[C@H](c2ccc(OCCO)cc2)N2[C@H](c3ccccc3)[C@H](c3ccccc3)OC(=O)[C@H]2[C@@H]1C(=O)N1CCc2cc(OC)c(OC)cc2C1)C(=O)OC	-0.339 (inactive)	1.08	3.44 (inactive)	1.89 (inactive)	0.506 (inactive)	0.754 (inactive)	-0.214	1.13 (inactive)	0.632 (inactive)	1.96
C=CCNC(=O)[C@H]1[C@@H]2C(=O)O[C@@H](c3ccccc3)[C@@H](c3ccccc3)N2[C@@H](c2ccccc2OCCO)[C@]12C(=O)Nc1ccc(C#CCCO)cc12	-0.849 (inactive)	-0.133	9.4 (active)	1.75 (inactive)	-0.56 (inactive)	0.982 (inactive)	0.0418	1.76 (inactive)	-0.546 (inactive)	1.93
COC(=O)[C@@]1(Cc2ccc(F)cc2)[C@H]2c3cc(C(=O)N4CCCC4)n(CCCNc4ncc(C(F)(F)F)cc4Cl)c3C[C@H]2CN1C(=O)c1ccccc1	-2.31 (inactive)	0.4	1.58 (inactive)	0.852 (inactive)	1.01 (inactive)	0.863 (inactive)	-0.626	-0.299 (inactive)	-2.23 (inactive)	-0.307
C=CC(=C)[C@H]1Oc2ccccc2S(=O)(=O)N2CCC[C@@H]12	-0.829 (inactive)	0.131	4.63 (inactive)	0.751 (inactive)	-0.309 (inactive)	0.01 (inactive)	0.0928	-0.0944 (inactive)	-1.04 (inactive)	-1.38
COc1cccc(-c2cccc(=O)o2)c1	0.0997 (inactive)	0.565	10.4 (active)	1.6 (inactive)	-0.685 (inactive)	0.611 (inactive)	-0.684	0.705 (inactive)	-1.15 (inactive)	-1.47
CN(C)CCCCCCNC(=O)[C@@H]1C[C@@H]2C(=O)N[C@@H](Cc3ccccc3)C(=O)N2[C@@H]1c1ccc(O)cc1	-0.0959 (inactive)	0.378	1.85 (inactive)	0.596 (inactive)	2.42 (inactive)	0.228 (inactive)	0.594	-0.745 (inactive)	0.262 (inactive)	-0.632
C=CCOC(=O)[C@H]1[C@@H]2C(=O)O[C@@H](c3ccccc3)[C@@H](c3ccccc3)N2[C@@H](c2ccc(OCCOC(=O)[C@@H]3C[C@@H]4C(=O)N[C@@H](CCCCNC(C)=O)C(=O)N4[C@@H]3c3ccc(O)cc3)cc2)[C@]12C(=O)Nc1ccccc12	-0.226 (inactive)	0.379	3.21 (inactive)	1.61 (inactive)	4.15 (inactive)	0.841 (inactive)	-0.0842	1.56 (inactive)	0.962 (inactive)	0.576
COc1cc2c(cc1OC)CN(C(=O)[C@@H]1[C@H]3C(=O)O[C@H](c4ccccc4)[C@H](c4ccccc4)N3[C@H](c3ccc(O)cc3)[C@@]13C(=O)Nc1ccccc13)CC2	2.38 (inactive)	0.154	1.32 (inactive)	0.216 (inactive)	-0.287 (inactive)	-1.28 (inactive)	2.99	0.00476 (inactive)	-0.339 (inactive)	-0.19
C=C[C@@H](COC(=O)OC(C)(C)C)N(Cc1ccc(OC)cc1)S(=O)(=O)c1ccc(Br)cc1	-1.13 (inactive)	-0.0094	1.4 (inactive)	-0.0352 (inactive)	-0.856 (inactive)	-0.0871 (inactive)	-0.273	-0.348 (inactive)	0.525 (inactive)	-1.28
COCCOC(=O)N1C(=O)[C@@]2(c3cc(C#Cc4ccc(OC)cc4)ccc31)[C@H](c1ccccc1OCCO)N1[C@H](c3ccccc3)[C@H](c3ccccc3)OC(=O)[C@H]1[C@@H]2C(=O)NC[C@H](O)c1ccccc1	0.216 (inactive)	0.396	2.92 (inactive)	2.16 (inactive)	-0.76 (inactive)	0.804 (inactive)	-0.325	1.16 (inactive)	1.16 (inactive)	0.967
C=CCOC(=O)[C@@H]1[C@H]2C(=O)O[C@H](c3ccccc3)[C@H](c3ccccc3)N2[C@H](c2ccc(OCCOC(=O)[C@H]3C[C@H]4C(=O)N5CCC[C@H]5C(=O)N4[C@H]3c3ccc(O)cc3)cc2)[C@@]12C(=O)Nc1ccc(I)cc12	0.371 (inactive)	0.19	1.37 (inactive)	-0.552 (inactive)	0.777 (inactive)	-1.37 (inactive)	0.718	0.986 (inactive)	1.1 (inactive)	1.36
COc1cc(COC(C)=O)ccc1OC(C)=O	3.19 (inactive)	0.383	-1.49 (inactive)	-0.983 (inactive)	-1.76 (inactive)	-2.3 (inactive)	1.29	-4.55 (inactive)	-0.433 (inactive)	-0.154
COc1ccc([Si](C)(C)[C@@H]2[C@@H](CCO)O[C@]3(C(=O)N(Cc4ccc(N(C=O)c5ccccc5)cc4)c4ccccc43)[C@H]2C)cc1	-0.482 (inactive)	-0.06	4.33 (inactive)	2.33 (inactive)	0.287 (inactive)	1.7 (inactive)	0.257	1.07 (inactive)	1.52 (inactive)	2.89
O=C1O[C@H](c2ccccc2)[C@H](c2ccccc2)N2[C@H]1[C@@H](C(=O)N1CCCCCCC1)[C@]1(C(=O)Nc3ccc(C#CCCO)cc31)[C@H]2c1ccccc1OCCO	0.609 (inactive)	2.89	1.54 (inactive)	1.19 (inactive)	2.13 (inactive)	0.565 (inactive)	-0.319	1.31 (inactive)	0.959 (inactive)	1.67
COC(=O)c1c(CC[C@@H](CO)NC(=O)NCCn2cc(C3(O)CCCC3)nn2)oc(C(C)=O)c1C(=O)OC	-1.2 (inactive)	-0.403	2.06 (inactive)	0.474 (inactive)	1.29 (inactive)	0.533 (inactive)	-0.359	-0.278 (inactive)	0.233 (inactive)	-0.666
CC(C)C(=C=CC[C@H](O)c1ccc(OCCO)cc1)CCO	-0.595 (inactive)	0.0945	9.47 (active)	1.99 (inactive)	1.11 (inactive)	0.553 (inactive)	-0.365	-1.06 (inactive)	-0.581 (inactive)	-1.96
CC(C)OC(=O)C=C1C[C@@H](c2ccccn2)O[C@@H](c2ccccn2)O1	-0.167 (inactive)	-0.0559	5.54 (inactive)	1.2 (inactive)	-0.277 (inactive)	0.562 (inactive)	-0.0693	-0.223 (inactive)	-0.461 (inactive)	-0.405
CC(C)=CCN[C@H](CO)c1ccccc1	-0.209 (inactive)	-0.114	0.128 (inactive)	-0.916 (inactive)	0.198 (inactive)	-2.39 (inactive)	0.983	-0.763 (inactive)	-0.688 (inactive)	-1.61
C=C[C@H](CO)NS(=O)(=O)c1ccc(Br)cc1	1.25 (inactive)	-0.24	-0.261 (inactive)	-0.102 (inactive)	-0.154 (inactive)	0.325 (inactive)	0.0242	2.3 (inactive)	0.447 (inactive)	0.264
CC(C)(C)OC(=O)CC[C@]1(C(=O)N2CCOCC2)N=C(c2ccc(OCCCO)cc2)O[C@H]1c1ccccc1N=[N+]=[N-]	1.52 (inactive)	0.171	33 (active)	31.2 (active)	1.75 (inactive)	2.8 (inactive)	-0.435	-1.71 (inactive)	-0.279 (inactive)	-1.94
COCCCNC(=O)[C@@H]1c2ccccc2C(=O)N(Cc2ccccc2Cl)[C@H]1c1ccc(CO)cc1	2.51 (inactive)	-0.121	1.62 (inactive)	0.293 (inactive)	0.621 (inactive)	0.11 (inactive)	-0.0671	-0.285 (inactive)	0.986 (inactive)	0.306
CN(C)CCCCCCNC(=O)[C@H]1C[C@H]2C(=O)N[C@@H](CCCCN)C(=O)N2[C@H]1c1cccc(OCCO)c1	-0.497 (inactive)	2.71	2.2 (inactive)	0.192 (inactive)	0.32 (inactive)	0.229 (inactive)	-0.268	1.65 (inactive)	1.03 (inactive)	1.24
CC(C)NC(=O)[C@@]1(C)c2ccccc2C(=O)N(Cc2cc(C(F)(F)F)cc(C(F)(F)F)c2)[C@H]1c1ccc(CO)cc1	-0.204 (inactive)	0.0328	11.8 (active)	1.66 (inactive)	1.35 (inactive)	0.377 (inactive)	0.401	-1.13 (inactive)	0.154 (inactive)	0.685
CCCC[C@H]1OB(O)C[C@H]2C1=C(COC)Cn1c(=O)n(-c3ccccc3)c(=O)n12	0.929 (inactive)	-0.101	0.43 (inactive)	0.0541 (inactive)	0.11 (inactive)	0.0357 (inactive)	0.385	0.175 (inactive)	0.317 (inactive)	0.476
CC1CC/C=C\[C@H]2OC34C=CCN(Cc5ccccc5)C(=O)[C@H]3N(CCCO)C(=O)[C@@H]4C2C(=O)O1 (stereo not given in full)	0.144 (inactive)	-0.147	0.329 (inactive)	-0.093 (inactive)	-0.316 (inactive)	-0.254 (inactive)	-0.102	1.66 (inactive)	0.366 (inactive)	3.18
